Screening data deposited in PubChem by National Center for Advancing Translational Sciences (NCATS).
HEK293 viab = GF-AFC viability counterscreen for inhibitors of alpha-synuclein gene (SNCA) expression | HEK-293-SNCA-luc viability, GF-AFC fluorescence, 24 h | Potency, µM (series often up to 57.1 µM), for the others: at the top dose activity change, negative = cytotoxicity, usual class: cytotoxic | 0.12% of 150,000 active;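 further: potency means the concentration at half of the fitted maximal effect; 0% = DMSO-treated cells and -100% = medium-only wells without cells; nearly all actives have a fitted effect of over 30% in size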
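HEK-293-SNCA-luc cells (1500/well) plated 24 h, then exposed 24 h to a dilution series; GF-AFC added 30 min at 37C, fluorescence 405/540 nm; normalised to medium-only and DMSO wells, Hill fit.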
IP6K1 inh = Primary qHTS assay for small molecule inhibitors of Inositol hexaphosphate kinase 1 (IP6K1). Inositol hexakisphosphate kinase 1 (Homo sapiens), Q92551. IP6K1 kinase, ADP-Glo luminescence, 2 h; active compounds read low. AID 1645851, 2021. 0.81% of 140,000 active. activity change, % (series mostly up to about 58 µM); in the data active means activity change below about -25%; further: on the % scale 0 is the no-effect control and ±100 the full control effect
Target sequence (Q92551 whole entry, looked up): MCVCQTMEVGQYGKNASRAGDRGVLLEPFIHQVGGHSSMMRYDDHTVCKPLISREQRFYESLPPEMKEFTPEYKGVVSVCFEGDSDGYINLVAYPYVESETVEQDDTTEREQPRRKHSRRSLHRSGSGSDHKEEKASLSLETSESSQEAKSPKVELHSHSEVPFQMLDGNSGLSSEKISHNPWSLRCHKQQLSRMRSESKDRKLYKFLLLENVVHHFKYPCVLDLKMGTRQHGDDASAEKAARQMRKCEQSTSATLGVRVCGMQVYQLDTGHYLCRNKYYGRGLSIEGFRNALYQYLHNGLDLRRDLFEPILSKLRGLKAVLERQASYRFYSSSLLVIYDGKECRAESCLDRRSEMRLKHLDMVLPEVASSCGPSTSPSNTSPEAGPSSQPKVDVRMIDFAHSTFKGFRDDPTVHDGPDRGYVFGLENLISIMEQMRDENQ
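ADP-Glo luminescence measures ADP made by human IP6K1 during a 2 h RT reaction with ATP/IP6 (mix at 1.3 mM/130 uM); top library doses 57.5 and 19.1 uM final.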
KDM5B inhibitor = Primary screen for KDM5B Histone Demethylases FDH-coupled qHTS; 2.6% of 220,000 active; Potency, µM (titrated, usually from 57.7 µM), actives largely listed as inhibitors; Lysine-specific demethylase 5B (Homo sapiens), Q9UGL1; KDM5B demethylase, FDH-coupled NADH fluorescence (FDH is formaldehyde dehydrogenase); further: potency means the concentration at half of the fitted maximal effect; 0% is about no effect; nearly all actives have a fitted effect of over 70% in size
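KDM5BΔAP (200 nM final) in 50 mM HEPES pH 7.5, 0.01% Tween-20 was preincubated 10 min at RT with compound over a concentration range. Substrate mix (H3K4me3 12.5 µM, α-KG 25 µM, Fe²⁺, ascorbate, NAD⁺, FDH) was added, and NADH fluorescence change over 30 min gave dose-response curves.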
SNCA expr inhib = Primary qHTS assay for inhibitors of alpha-synuclein gene (SNCA) expression; HEK-293 SNCA-luciferase knock-in, luminescence, 24 h; AID 1671194, 2021; 0.17% of 140,000 active; Potency, µM (highest dose often 57.2 µM), for the others: top-dose activity change, negative = inhibition, most hits filed as inhibitors;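 further: potency means the concentration at half of the fitted maximal effect; plate controls were DMSO cells for no effect and cell-free wells for full effect; nearly all actives have a fitted effect of over 45% in size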
Starred values were filed as active, the others as inactive; i = inactive; ? = inconclusive; . = no result given; [ ] = dose if it differs, or a comment. Shown are actives, neighbours in structure and some others; about 3% of the full set was active somewhere. Unless noted, the call rests on the fitted dose curve; in most records, active means well fitted curve in the direction sought with a large enough effect; inconclusive means small, poorly fitted or top-dose-only effect, or another doubt; inactive means no such curve, though single readings can be large; an effect the other way counts as inactive or inconclusive.

SMILES	HEK293 viab	IP6K1 inh	KDM5B inhibitor	SNCA expr inhib
CCOC(=O)[C@H]1CN(C(=O)C2CCCC2)[C@]2(C)C(=O)N(CC3CC3)c3ccccc3[C@H]12	-6%[23.9 µM]	6	.	-7%[25.6 µM]
Cc1nc(-c2ccc(N(C)C)cc2)cc([C@H]2CN3CC[C@H]2C[C@@H]3CNC(=O)N2CCOCC2)n1	-9%	2	28µM*	-2%
O=[S+]1([O-])NC2(CCN(Cc3ccncc3)C2)COc2ccncc21 (stereo not given)	-1%	2	40µM*	4%
CCOC(=O)[C@@H]1[C@H]2c3ccccc3N(C)C(=O)[C@H]2N(C(=O)c2cccs2)[C@@H]1c1ccccc1	.	-11	.	.
CCCNC(=O)N1[C@H]2CC[C@@H]1c1cnc(-c3ccc(F)cc3)nc1C2	8%	-8	i	-18%
COc1cc2c(cc1Oc1cccc(N(C)C)c1)NC(=O)C21CCN(Cc2cccc(O)c2)CC1	-14%	-18	i	-10%
COCCNC(=O)[C@H]1CN2CC[C@H]1C[C@@H]2Cn1cc(C2(O)CCCC2)nn1	-4%[87.6 µM]	6	i	-20%[87.6 µM]
COCCC(=O)Nc1ccc2n(c1=O)C[C@H]1C[C@@H]2CN(CCCc2ccccc2)C1	2%[87.6 µM]	-2	32µM*	-19%[87.6 µM]
O=C(O)C1=NOC2CN(CC3CCNC3)CC12 (stereo not given)	4%[87.6 µM]	0	141µM*	12%[87.6 µM]
O=C(c1cccs1)N1C[C@@H]2C[C@H](C1)c1ccc(C3CCCCC3)c(=O)n1C2	-3%[87.6 µM]	4	i	6%[87.6 µM]
COc1ccc([C@@H]2CN(S(=O)(=O)N3CCCC3)[C@@H]3C4CCN(CC4)[C@@H]32)cc1	-7%	13	i	-7%
NC1=NC(=O)N2CC12 (stereo not given)	-15%	.	.	9.6µM*
O=C(c1ccc(F)cc1)N1C[C@@H]2C[C@H](C1)c1ccc(C3CCCCC3)c(=O)n1C2	-8%[87.6 µM]	10	32µM*	-2%[87.6 µM]
CSCC(=O)N1C[C@@H]2C[C@H](C1)c1ccc(-c3ccccc3CN(C)C)c(=O)n1C2	-1%[87.6 µM]	10	32µM*	-25%[87.6 µM]
Cc1nc(-c2ccco2)cc([C@H]2CN3CC[C@H]2C[C@@H]3CNC(=O)NC2CCCCC2)n1	-15%[87.6 µM]	-7	32µM*	-5%[87.6 µM]
CC[C@H]1CN2CC[C@H]1C[C@@H]2CNC(=O)Nc1ccc(C(C)(C)C)cc1	1%[87.6 µM]	4	i	-22%[87.6 µM]
O=C(O)COCC(=O)N1C[C@@H]2C[C@H](C1)c1ccc(-c3cccc(C(F)(F)F)c3)c(=O)n1C2	-1%	4	32µM*	-4%
O=C(Nc1ccc2n(c1=O)C[C@H]1C[C@@H]2CN(C(=O)c2ccccc2)C1)NC1CCCCC1	-6%[87.6 µM]	-2	35µM*	35%[87.6 µM]
CNc1nc(N2C[C@H]3CN(CCOC)C[C@@]3(C(=O)O)C2)ncc1F	-1%	22	16µM*	?
CC(=O)N1C[C@@H]2C[C@H](C1)c1ccc(NC(=O)Nc3ccccc3)c(=O)n1C2	-3%[87.6 µM]	-6	28µM*	-21%[87.6 µM]
CCOC(=O)[C@H]1CN(C(=O)/C=C/c2ccccc2)[C@]2(C)C(=O)N(CC3CC3)c3ccccc3[C@H]12	-8%[23.9 µM]	-13	.	3%[25.6 µM]
CN1CCN(C(=O)Cc2c[nH]c3ncc(-c4cccc(Cl)c4)cc23)CC1	-5%[87.6 µM]	-21	35µM*	4%[87.6 µM]
CCn1cc(CN2CCN(C(=O)Cc3cccs3)CC2)ccc1=O	-14%	1	13µM*	21%
CN1C(=O)CO[C@H]2CN(Cc3ccccn3)C[C@H]21	-1%[87.6 µM]	2	40µM*	25%[87.6 µM]
Cc1cccc(OCC(=O)N2[C@H]3CC[C@@H]2c2cnc(-c4ccc(F)cc4)nc2C3)c1	7%	8	i	19%
SMILES	HEK293 viab	IP6K1 inh	KDM5B inhibitor	SNCA expr inhib
CCOC(=O)[C@@H]1[C@H]2c3ccccc3N(C)C(=O)[C@H]2N(C(=O)NC2CCCC2)[C@@H]1c1ccccc1	.	15	.	.
COc1ccc2c(c1)C1(CCN(C(=O)COc3ccc(Cl)cc3)C1)C(=O)N2C (stereo not given)	-9%	-18	i	2%
O=C(Nc1ccccc1)Nc1ccc2n(c1=O)C[C@H]1C[C@@H]2CN(C(=O)c2ccccc2)C1	-10%[87.6 µM]	-2	?	77%[87.6 µM]
Cc1nc(-c2ccc(N(C)C)cc2)cc([C@H]2CN3CC[C@H]2C[C@@H]3CNC(=O)C(C)(C)C)n1	?	12	32µM*	?
C=C1[C@@H](C)C2[C@H](Cc3ccccc3)NC(=O)[C@@]23C(/C=C/C[C@H](C)C[C@@](C)(O)/C=C/[C@@H]3OC(C)=O)[C@@H]1O (stereo not given in full)	-23%	-1	.	.
O=C(c1ccc(F)cc1)N1C[C@@H]2C[C@H](C1)c1c(/C=C/c3ccc(Cl)cc3)ccc(=O)n1C2	-20%	-1	32µM*	-11%
COc1cc2c(cc1OCc1ccccc1)N(C(=O)c1c[nH]c3ccccc13)CC21CCN(C)CC1	25µM*	-4	i	?
Cc1nc(-c2ccco2)cc([C@H]2CN3CC[C@H]2C[C@@H]3CNCC2CCCCC2)n1	-11%[87.6 µM]	6	i	26%[87.6 µM]
Cc1nc(-c2ccc(C(F)(F)F)cc2)cc([C@H]2CN3CC[C@H]2C[C@@H]3CNC(=O)CCC(=O)O)n1	1%	5	i	19%
COc1ccc(-c2cc([C@H]3CN4CC[C@H]3C[C@@H]4CNC(=O)C3CC3)nc(C)n2)cc1OC	3%	9	?	1%
CN1CCN(C(=O)Cc2cccn2-c2ccc(F)cc2)CC1	1%	6	i	31%
O=[S+]1([O-])NC2(CCN(Cc3cccnc3)C2)COc2ccncc21 (stereo not given)	3%	2	i	-12%
Cc1noc(C)c1-c1cnc2[nH]cc(CC(=O)N3CCN(C)CC3)c2c1	6%[87.6 µM]	4	28µM*	53%[87.6 µM]
COc1ccc(-c2cc([C@H]3CN4CC[C@H]3C[C@@H]4CNC(=O)Nc3ccccc3)n(C)n2)cc1	-3%	-1	i	-6%
O=C(CCc1c[nH]c2ccccc12)N1[C@H]2CC[C@@H]1c1cnc(-c3ccc(F)cc3)nc1C2	0%	18	i	1%
COc1ccc(-c2cc([C@H]3CN4CC[C@H]3C[C@@H]4CNC(=O)N3CCOCC3)nc(C)n2)cc1OC	-1%	-8	22µM*	-5%
Cc1nc(-c2cccs2)cc([C@H]2CN3CC[C@H]2C[C@@H]3COC(=O)Nc2ccc(C(C)C)cc2)n1	?	-8	?	?
O=C1CO[C@H]2CN(Cc3ncc[nH]3)C[C@H]2N1Cc1ccccn1	13%[87.6 µM]	2	35µM*	26%[87.6 µM]
